In the library only some 2.3% were active in any assay of this set; here they are far more common.
Glioma ERSR ind – qHTS for Inducers of the Endoplasmic Reticulum Stress Response (ERSR) in Human Glioma: qHTS; Potency, µM, for the others: top-dose activation, hits mostly activators; 0.02% of 420,000 active; U87-MG GRP78 promoter luciferase reporter, 16 h; also: potency is read from the fitted curve at half-maximal effect; series mostly up to about 76 µM; % of control where 0% means no effect; nearly all actives have a fitted effect of over 35% in size
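ERSR induction read as luciferase luminescence (Bright-Glo, 10 min at room temperature) in stably transfected human U87-MG glioma cells exposed to compounds for 16 h, using GRP78 as sensor.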
Mito fusion act – qHTS Assay for Small Molecule Inhibitors of Mitochondrial Division or Activators of Mitochondrial Fusion; S. cerevisiae fusion-defective mutant growth rescue, CellTiterGlo 48 h; Potency, µM (series often up to 46.1 µM), without a hit: at the top dose growth rescue (activation), actives largely listed as activators; 0.23% of 320,000 active; AID 485298, 2010; also: potency is read from the fitted curve at half-maximal effect; % of control where 0% means no effect; nearly all actives have a fitted effect of over 45% in size
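S. cerevisiae fusion-defective temperature-sensitive mutants (e.g. fzo1-1, mgm1-5) grown 48 h at 37C in YPEG (ethanol/glycerol non-fermentable) medium with 23 nl compound per well; growth rescue read as CellTiterGlo luminescence.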
Nrf2 ARE act – qHTS of Nrf2 Activators; AREc32 ARE-luciferase reporter (MCF7-derived line), luminescence, 24 h; Potency, µM (top dose mostly 46.1 µM), without a hit: at the highest dose activation, usual class: activators; 0.31% of 410,000 active; AID 624171, 2012; also: potency is read from the fitted curve at half-maximal effect; % of control where 0% means no effect; nearly all actives have a fitted effect of over 65% in size
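Quantitative high-throughput format: AREc32 reporter cells, 1000 per well, received compound by pin transfer and were incubated 24 hr at 37 deg C, 5% CO2, before Steady-Glo luminescence detection.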
miR-21 act – qHTS Assay for Modulators of miRNAs and/orActivators of miR-21. HeLa miR-21 FLuc reporter, luciferase, 48 h. Potency, µM (series often up to 38.3 µM), for the others: at the highest dose activity change, positive = activation, most hits filed as activators. 340,000 tested, under 10 active. AID 2288, 2010;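 also: % of control where 0% means no effect; miR-21 action dims this reporter so a rising signal means less miR-21 action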
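Using DMEM plus 10% FBS, HeLa miR-21-FLuc cells are incubated with test compounds (final up to about 40uM) for 48 hours; firefly luciferase signal is then imaged following reagent-mediated lysis.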
A549 viability – Nrf2 qHTS screen for inhibitors: counterscreen for cytotoxicity; A549 ARE-Fluc cells, CellTiter-Fluor viability, 18-24 h; Potency, µM (doses to about 46 µM), for inactives: at the top dose activity change, negative = cytotoxicity, most hits filed as inhibitors; 0.16% of 390,000 active; AID 504648, 2011; also: potency is read from the fitted curve at half-maximal effect; % is scaled to controls: 0 for no effect and ±100 for the full control effect
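A549 ARE_Fluc cells in 5% FBS OPTI-MEM were exposed to compounds in concentration-response for 18-24 h at 37 deg C. Viability was read by CellTiter-Fluor fluorescence (Ex 405/Em 525) after 30 min, before the luciferase read.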
Nrf2 block – Nrf2 qHTS screen for inhibitors; A549 ARE-Fluc reporter, luciferase luminescence, 18-24 h; Potency, µM (doses to about 46 µM), inactives show at the top dose activity change, negative = inhibition, hits mostly inhibitors; 2.1% of 360,000 active; AID 504444, 2011; also: potency is read from the fitted curve at half-maximal effect; % is scaled to controls: 0 for no effect and ±100 for the full control effect; nearly all actives have a fitted effect of over 60% in size
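In this cell-based qHTS, ARE-driven firefly luciferase in A549 cells reports Nrf2 activity; the luminescent signal after BugLite lysis is the measured value, with a prior CellTiter-Fluor read for cell health.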
Numbers without * were called inactive; ? = inconclusive; . = not tested or not shown; [ ] = dose if it differs, or a comment. Calls follow the shape of the dose curve; as a rule, active = well fitted curve in the direction sought with a large enough effect; inconclusive = small, poorly fitted or top-dose-only effect, or another doubt; inactive = no such curve, though single readings can be large; an effect the other way counts as inactive or inconclusive.

SMILES	Glioma ERSR ind	Mito fusion act	Nrf2 ARE act	miR-21 act	A549 viability	Nrf2 block
CC(=O)Nc1sc(N/N=C/c2ccccc2)nc1-c1ccc(C)cc1	3%	-5%	5%	-20%	-4%	12%
CCCCCCCCCCCCC(C(=O)O)C(C)C(=O)O (configuration not stated)	0%	.	.	.	.	.
S=c1[nH]nc(-c2ccco2)n1/N=C/c1cccc(Cl)c1Cl	-3%	4%	8.9µM*	-11%	-3%	3%
Cc1cc(C)c(NC(=O)CSc2nnc3[nH]c(=O)cc(C)n23)c(C)c1	-1%	.	1%	-1%	0%	.
CC1(C)CC(=O)C2=C(C1)N1CCCCC1CC2=O (configuration not stated)	1%	3%	0%	0%	-10%	3%
CC(NC(=O)c1ccc([N+](=O)[O-])o1)C12CC3CC(CC(C3)C1)C2 (configuration not stated)	-16%	14µM*	?	6%	0%	-5%
O=C(NCc1ccco1)c1cc2cc3ccc(Cl)cc3nc2o1	-9%	-3%	12%	-14%	?	23µM*
Cc1ccc(NC(=O)CC(=O)c2ccc([N+](=O)[O-])cc2)cc1S(=O)(=O)Nc1cccc(Cl)c1	-2%	1%	0%	?	?	16µM*
CCCCNc1c(-c2ccc(OC)c(Sc3ccc(OC)cc3)c2)nc2ccccn12	-10%	11%	-2%	.	?	18µM*
Cc1nc(NCc2ccccn2)c2c3c(sc2n1)CCCC3	0%	20µM*	3%	15%	3%	-9%
CCCNC(=O)c1cnn2c(C(F)F)cc(-c3ccccc3)nc12	0%	.	-1%	0%	?	23µM*
Cc1cc(C)c(S(=O)(=O)N2CCN(C(=O)C(C)Cn3nc(C)nc3C)CC2)c(C)c1 (configuration not stated)	-5%	-10%	0%	1%	0%	3%
O=C(CCS(=O)(=O)c1ccc(Cl)cc1)N1CCCc2ccccc21	4%	.	2%	.	-5%	-21%
CCOc1cc(/C=N/N=C(\N)c2nonc2N)cc(Br)c1OCc1cccc2ccccc12	9%	1%	4%	1%	?	21µM*
O=C(O)CSCC(=O)Nc1ccc(Cl)cc1C(F)(F)F	1%	-1%	0%	3%	1%	-1%
COc1ccc(C(C(=O)NC2CCCCC2)N(Cc2cccs2)C(=O)Cc2c[nH]c3ccccc23)cc1OC (configuration not stated)	-3%	-6%	2%	3%	?	23µM*
CCOc1ccc(-c2c(C(=O)N/N=C/c3ccco3)nnn2-c2nonc2N)cc1	-5%	11%	4%	-2%	0%	?
O=C(Nc1cccc(S(=O)(=O)N2CCCCCC2)c1)c1ccc(Cl)nc1	-3%	.	3%	.	?	21µM*
Cc1ccc(C(=O)Nc2cccc(C(=O)N3CCOCC3)c2)cc1	-1%	0%	-1%	-38%	-5%	?
CC(=O)Oc1ccc(C(=O)O)cc1OC(C)=O	-3%	-7%	-1%	-4%	1%	-8%
COc1nc(-c2ccccc2)nc(C)c1CC(=O)O	-7%	6.3µM*	0%	0%	2%	-8%
COc1ccc(-c2csc(N3CCN(C(=O)c4ccco4)CC3)n2)cc1	-6%	-2%	0%	-13%	-4%	-17%
COc1ccc(NC(=O)CN(C)C(=O)CSc2ccc3c(c2)OCCO3)cc1	-4%	2%	0%	-5%	-12%	7%
COc1ccc(CN2CCN(S(=O)(=O)c3ccc(NC(C)=O)cc3)CC2)cc1	-6%	3%	-1%	22%	-12%	16µM*
COc1ccc(OC)c(-c2cc(C3CCN(c4cc(Cl)nc(N)n4)CC3)[nH]n2)c1	-9%	2%	2%	?	-17%	?
SMILES	Glioma ERSR ind	Mito fusion act	Nrf2 ARE act	miR-21 act	A549 viability	Nrf2 block
Cc1cccc(N2CCN(C(=O)CNC(=O)c3cccc([N+](=O)[O-])c3)CC2)c1C	-1%	-5%	0%	10%	-3%	23µM*
CCC(=O)c1cn(CC(=O)Nc2c(C)cccc2C)c2ccccc12	-2%	3%	0%	2%	0%	5%
COC(=O)c1c(NC(=O)c2ccco2)sc(C(=O)N(C)C)c1C	1%	1%	13µM*	-26%	0%	0%
O=C(C1CCC(CNS(=O)(=O)c2cccc3nsnc23)CC1)N1CCN(c2ccccn2)CC1 (configuration not stated)	-6%	3%	6%	14%	-5%	21µM*
Clc1cc(-c2ccccc2)nc(-c2ccccc2)n1	-2%	.	?	.	1%	-3%
Cc1ccc(S(=O)(=O)N2CCOCC2)cc1C(=O)OCC(=O)NC1CCCC(C)C1C (configuration not stated)	-5%	2%	1%	.	-8%	-4%
COc1ccccc1NC(=O)C(=O)N1N=C(C(C)C)CC1(O)C(F)(F)F (configuration not stated)	-2%	0%	-1%	7%	-21%	23µM*
CCOC(=O)c1cnc(-c2ccccc2)nc1-c1ccccc1	2%	6%	7.9µM*	-5%	3%	?
CS(=O)(=O)Nc1ccc(C2=NN(C(=O)C3CCCCC3)C(c3cccs3)C2)cc1 (configuration not stated)	2%	25%	7%	0%	-13%	23µM*
Cc1ccc(C)c(-c2csc(NC(=O)c3c(C)noc3C)n2)c1	?	-3%	2%	.	-2%	?
CCN(CC)S(=O)(=O)c1cc(NC(=O)COC(=O)c2c(C)noc2C)ccc1C	0%	-1%	0%	.	?	21µM*
O=C(Nc1ccc(Cc2ccncc2)cc1)c1ccc(S(=O)(=O)N2CCCC2)cc1	-5%	-2%	2%	26%	-20%	16µM*
O=C(O)C1=C[C@H](c2csc3ccccc23)C[C@H](OCc2ccc(CO)cc2)O1	-2%	-5%	0%	-4%	-2%	-11%

Compound activity: PubChem BioAssay, National Center for Advancing Translational Sciences (NCATS)
